Compound activity: PubChem, National Center for Advancing Translational Sciences (NCATS)
HEK293 tox – qHTS of GLP-1 Receptor Inverse Agonists: Cytotox Screen; Potency, µM (titrated, usually from 38.3 µM), hits mostly inhibitors; HEK293 cAMP-luciferase reporter cells, luminescence, 24 h; hit rate 0.13% among 410,000;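 also: loss of luciferase light is scored as toxicity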
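Here, cytotoxicity is scored as loss of luminescence. The MLSMR collection was tested on cells seeded in medium containing 10% Nu serum, with a 24 hr compound exposure preceded by 12 hours of culture.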
ClpP mod – qHTS Assay for Activators of ClpP. ATP-dependent Clp protease proteolytic subunit (Bacillus subtilis (strain 168)), P80244. purified B. subtilis ClpP, FRET peptide cleavage, 20 min. Potency, µM (doses to about 57.5 µM). hit rate 1.9% among 340,000; active = well fitted falling curve with a large enough effect; inconclusive = small, poorly fitted or top-dose-only effect; inactive = no such curve, though single readings can be large or run the other way; also: the source files actives as falling curves though it sought activators and does not explain the sign; nearly all actives have a fitted effect of over 65% in size
Target sequence (P80244 whole entry, looked up): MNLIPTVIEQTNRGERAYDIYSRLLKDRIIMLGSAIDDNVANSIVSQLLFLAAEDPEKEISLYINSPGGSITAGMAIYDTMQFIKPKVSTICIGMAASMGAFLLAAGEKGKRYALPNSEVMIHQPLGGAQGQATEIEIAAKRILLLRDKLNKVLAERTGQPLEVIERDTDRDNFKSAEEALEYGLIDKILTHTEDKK
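FRET quenching reversal measured ClpP activation: 10 microg/mL B. subtilis ClpP at pH 8 with the FRET-FV decapeptide, read at 430 nm after 320 nm excitation. The 20-min minus 0-min signal was scaled between DMSO/no-enzyme wells and ADEP (5.8 microM final).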
p53 reactivator – qHTS assay for re-activators of p53 using a Luc reporter; H1299 p53-A138V BP100-luciferase reporter, luminescence, 24 h; Potency, µM (doses to about 92.2 µM), hits mostly activators; hit rate 0.063% among 320,000; AID 504706, 2011; also: nearly all actives have a fitted effect of over 45% in size
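p53-null H1299 cells stably carrying temperature-sensitive p53-A138V and a BP100-luciferase reporter were pinned with compounds (4-point, 1:5 series) and held 24 hrs at 37 deg C. Luminescence was read 10 min after detection reagent.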
LDHA inh – qHTS assay for inhibitors of human lactate dehydrogenase. hit rate 0.15% among 480,000. purified LDHA, NADH/diaphorase-resazurin fluorescence; stronger effect = lower value. L-lactate dehydrogenase A chain (Homo sapiens), P00338. activity change, % (values are at about 110 or 230 µM). AID 1347041, 2019; in the data active = activity change below about -30%; inconclusive = mostly about -25% to -30%
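Human LDH5 at 2 nM final in Tris HCl pH 7.4 with 0.06 mM NADH and 0.2 mM pyruvate, reacted 5 minutes at room temperature. Remaining NADH coupled via diaphorase/resazurin; resorufin fluorescence read at 0 and 20 minutes, normalized to enzyme-free and DMSO wells.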
GLP1R inv ag – qHTS of GLP-1 Receptor Inverse Agonists (Inhibition Mode); AID 624417, 2012; Potency, µM (titrated, usually from 38.3 µM), actives largely listed as inhibitors; Glucagon-like peptide 1 receptor (Homo sapiens), P43220; hit rate 1.6% among 410,000; HEK293 GLP-1R CRE-luciferase, luminescence, 24 h; GLP-1R form is constitutively active; also: nearly all actives have a fitted effect of over 55% in size
Target sequence (P43220 whole entry, looked up): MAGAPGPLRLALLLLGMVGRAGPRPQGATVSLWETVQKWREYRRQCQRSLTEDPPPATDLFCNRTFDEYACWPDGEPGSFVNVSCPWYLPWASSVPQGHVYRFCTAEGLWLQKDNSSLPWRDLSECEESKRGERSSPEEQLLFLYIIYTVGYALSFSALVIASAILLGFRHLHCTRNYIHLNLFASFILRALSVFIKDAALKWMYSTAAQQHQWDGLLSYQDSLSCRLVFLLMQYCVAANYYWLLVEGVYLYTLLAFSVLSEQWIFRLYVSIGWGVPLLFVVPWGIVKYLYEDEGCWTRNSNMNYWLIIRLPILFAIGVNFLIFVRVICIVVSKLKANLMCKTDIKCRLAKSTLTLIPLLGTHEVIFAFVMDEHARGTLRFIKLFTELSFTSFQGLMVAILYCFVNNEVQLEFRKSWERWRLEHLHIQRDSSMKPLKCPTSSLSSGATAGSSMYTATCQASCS
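HEK293 cells stably co-expressing constitutively active GLP-1R and a cAMP-responsive luciferase reporter were seeded in DMEM with 10% Nu serum, given compounds after 12 h, and incubated 24 h at 37 deg C. Luminescence was then read.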
GLP1R ag – qHTS of GLP-1 Receptor Agonists | Glucagon-like peptide 1 receptor (Homo sapiens), P43220 | HEK293 GLP-1R CRE-luciferase, luminescence, 4-6 h; cells express a hypersensitive GLP-1R form | Potency, µM (highest dose often 45.6 µM), most hits filed as activators | hit rate 0.007% among 380,000
Large screens that a line does not name were inactive. In the library only some 2.9% were active in any assay of this set; here they are far more common. Unless noted, calls follow the shape of the dose curve; as a rule, active = well fitted curve in the direction sought with a large enough effect; inconclusive = small, poorly fitted or top-dose-only effect, or another doubt; inactive = no such curve, though single readings can be large; an effect the other way counts as inactive or inconclusive.

O=C(NC(=S)N1CCN(c2ccc(C(F)(F)F)cc2[N+](=O)[O-])CC1)c1cccs1	HEK293 tox 10µM
CCc1ccc(NC(=O)c2cnn(-c3ccccc3)c2-n2cccc2)cc1	GLP1R inv ag inconclusive (no result: p53 reactivator, GLP1R ag)
Cc1ccc(C(=O)Nc2sc3c(c2C(=O)O)CCCCC3)o1	HEK293 tox inconclusive, GLP1R inv ag inconclusive
CCOc1ccc(N(C(=O)c2ccccc2Cl)C2=NC(C)(C)CS2)cc1	GLP1R inv ag inconclusive (no result: ClpP mod)
CCC(=NCc1ccccc1)C1=C(O)C(C(=O)OC)C(C)(C)CC1=O (centres undefined)	ClpP mod 3.2µM, GLP1R inv ag inconclusive
COc1cc2c(cc1OC)CN(C(=O)/C=C/c1cccs1)CC2	GLP1R inv ag inconclusive
O=C(/C=C/Nc1ccccc1C(F)(F)F)c1ccco1	none (no result: ClpP mod)
S=C(Nc1ccccc1)Nc1nc2ccccc2n1CCOc1ccc(Br)cc1	p53 reactivator 22µM
O=C(Nc1nc2cc3c(cc2s1)OCCCO3)c1cccc(Cl)c1	none (no result: HEK293 tox, ClpP mod, p53 reactivator, GLP1R inv ag, GLP1R ag)
Cc1cccc(NC(=O)CSCc2cc(=O)n3c(C)csc3n2)c1C	none
O=C(Nc1cccc(F)c1)N(Cc1ccc(Cl)cc1)CC(O)C(F)(F)F (centres undefined)	HEK293 tox inconclusive, GLP1R inv ag 5.6µM
COc1cc(OC)c(C(=O)Nc2cccc(C(C)=O)c2)cc1OC	ClpP mod 15.8µM
Cc1cccc(N2CCN(C(=O)C3CCN(c4ncnc5c4nc4n5CCCCC4)CC3)CC2C)c1 (centres undefined)	HEK293 tox inconclusive, GLP1R inv ag inconclusive
Cc1ccc(S(=O)(=O)/N=C(\N)Nc2nc(C)c3ccc(C)cc3n2)cc1	ClpP mod inconclusive
CC(C)Oc1ccc(CNC(=O)c2cc3cccc4c3n2CC(C)S4)cc1 (centres undefined)	ClpP mod 32µM, GLP1R inv ag inconclusive (no result: p53 reactivator, GLP1R ag)
COc1ccc2[nH]c(=O)c(CN(C(=O)NC3CCCCC3)C3CCCCC3)cc2c1	ClpP mod inconclusive
CCOC(=O)c1cnn(-c2nc(-c3ccccc3)cs2)c1C(F)(F)F	ClpP mod 31.6µM, GLP1R inv ag inconclusive
O=C(NCc1cccnc1)C1CCC(c2ccc(Cl)cc2)CC1 (centres undefined)	ClpP mod 28µM
COc1ccc(N2CCN(CC(=O)c3ccc(O)cc3O)CC2)cc1	none (no result: ClpP mod)
COc1ccc(/C=N/NC(=O)c2cc(C34CC5CC(CC(C5)C3)C4)[nH]n2)cc1OC	none (no result: ClpP mod)
Cc1ccccc1C(=O)Nc1nnc(-c2ccncc2)o1	none
Cc1cccc(NC(=O)COc2ccc3c(c2)CCC3)n1	ClpP mod 28µM
CCCCN(C(=O)C(C)Oc1ccc(Br)cc1)c1c(N)n(Cc2ccccc2)c(=O)[nH]c1=O (centres undefined)	ClpP mod 28µM, GLP1R inv ag inconclusive
COc1ccc(-c2cc(C(=O)OC3CCOC3=O)c3ccccc3n2)cc1 (centres undefined)	ClpP mod 25µM
Cc1cc(O)c(C(C)C)cc1NC(=O)Nc1ccc([N+](=O)[O-])cc1	GLP1R inv ag inconclusive (no result: ClpP mod, p53 reactivator)
O=C(OCC(=O)N1CCCCC1)c1n[nH]c(=O)c2ccccc12	none (no result: ClpP mod)
O=C(Cc1ccc(NC(=O)N2CCCCc3ccccc32)cc1)Nc1ccccc1Br	GLP1R inv ag 3.2µM (no result: p53 reactivator, GLP1R ag)
Cc1nnc(N/N=C\c2ccc(-c3cccc(C(=O)O)c3)o2)n1N	none
Cn1c(-c2ccccc2O)cc2ccccc21	ClpP mod 15.8µM, GLP1R inv ag 10µM
CCCCn1c(N)c(N(CCC(C)C)C(=O)CCCc2nc3ccccc3s2)c(=O)[nH]c1=O	none
CC1(C)C2CC=C(/C=N/NC(=S)Nc3cccnc3)C1C2 (centres undefined)	none (no result: ClpP mod)
COc1cccc(CNC(=O)c2ccc(CS(=O)(=O)Cc3ccc(C)cc3)o2)c1	none
Cc1cccc(NC(=S)N2CCCCCC2)c1	none
CC1=CC(C)(C)Nc2ccc(OC(=O)CN3C(=O)c4ccccc4C3=O)cc21	ClpP mod 25.1µM, GLP1R inv ag inconclusive
Cc1ccc(N2NC3(CCC(C)CC3)NC2=S)cc1 (centres undefined)	none (no result: HEK293 tox, ClpP mod, p53 reactivator, GLP1R inv ag, GLP1R ag)
ClCC(Cl)C[n+]1cccc2ccccc21 (centres undefined)	LDHA inh -47 (no result: HEK293 tox, ClpP mod, p53 reactivator, GLP1R inv ag, GLP1R ag)
Cc1ccc2nc(C)cc(C(=O)OC(C)C(=O)NCC(C)C)c2c1 (centres undefined)	LDHA inh -30 (no result: HEK293 tox, ClpP mod, p53 reactivator, GLP1R inv ag, GLP1R ag)
COC(=O)c1ccc(CCc2cc(O)ccc2O)cc1	HEK293 tox 10µM, GLP1R inv ag inconclusive (no result: p53 reactivator)
Cc1ccccc1OCCNc1cc(N2CC(C)NC(C)C2)ccc1[N+](=O)[O-] (centres undefined)	HEK293 tox inconclusive, GLP1R inv ag 7.9µM
CCC(CC)C(=O)Nc1cccc(C)c1C	none (no result: HEK293 tox, ClpP mod, p53 reactivator, GLP1R inv ag, GLP1R ag)
Cc1ccc2c(c1)[nH]c1c(=O)n(CCN3CCCCC3)cnc12	ClpP mod inconclusive
COc1ccccc1CCNC(=O)c1ccc(-c2nc(CSc3ccc(C)cc3)c(C)o2)cc1	GLP1R inv ag 10µM (no result: p53 reactivator, GLP1R ag)
COc1ccc(NS(=O)(=O)c2cc3c(cc2C)N(C)CCO3)cc1	GLP1R inv ag inconclusive (no result: p53 reactivator)
O=C(CNC(=O)c1ccccc1F)OCC(=O)N1CCCCC1	ClpP mod 25µM
O=C(c1ccccc1)c1ccccc1C(=O)c1ccccc1	GLP1R inv ag 8.9µM
CCOC(=O)C1CCN(C(=O)Nc2ccc3nc(C)c(C)nc3c2)CC1	ClpP mod 13µM
COc1ccc2ccccc2c1CNC(C)c1ccccc1 (centres undefined)	HEK293 tox inconclusive, GLP1R inv ag inconclusive
NC(=O)[C@H]1CC2(CC(c3cccc(NC(=O)COc4ccc(Cl)cc4)c3)=NO2)CN1C(=O)CC(c1ccccc1)c1ccccc1 (some centres undefined)	GLP1R inv ag 10µM
COC(=O)C1=CN(CC2CCCO2)C=C(C(=O)OC)C1c1ccccc1C(F)(F)F (centres undefined)	ClpP mod 32µM
Cc1ccc(NC(=O)c2ccccc2Br)c(C(=O)c2ccccc2)c1	GLP1R inv ag inconclusive (no result: p53 reactivator, GLP1R ag)
